esBAF inh – Bmi1 luciferase reporter increase in mESCs, primary screen, esBAF inhibitor project, mouse ES cells, Bmi1 luciferase knock-in, single point; 24 h; 100% = twice the neutral-well signal; reporter increase, % at 12.5 µM; 350,000 tested, 2% active; AID 602393, 2012; in the data active means activation above about 40%; inconclusive means no clear call, values can overlap the other calls;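 further: a rise in the Bmi1 reporter signal indicates esBAF inhibition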
A3G deaminase – APOBEC3G DNA deaminase inhibitors, primary screen, biochemical, fluorescence, single-stranded DNA substrate, uHTS. recombinant A3G, ssDNA deamination FAM/TAMRA fluorescence. inhibition, % at 20 µM. 330,000 tested, 0.28% active;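 active means inhibition of at least 40% at 20 µM, with no more than 30% in the related APOBEC3A deaminase screen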
Target sequence (Q9HC16 whole entry, looked up): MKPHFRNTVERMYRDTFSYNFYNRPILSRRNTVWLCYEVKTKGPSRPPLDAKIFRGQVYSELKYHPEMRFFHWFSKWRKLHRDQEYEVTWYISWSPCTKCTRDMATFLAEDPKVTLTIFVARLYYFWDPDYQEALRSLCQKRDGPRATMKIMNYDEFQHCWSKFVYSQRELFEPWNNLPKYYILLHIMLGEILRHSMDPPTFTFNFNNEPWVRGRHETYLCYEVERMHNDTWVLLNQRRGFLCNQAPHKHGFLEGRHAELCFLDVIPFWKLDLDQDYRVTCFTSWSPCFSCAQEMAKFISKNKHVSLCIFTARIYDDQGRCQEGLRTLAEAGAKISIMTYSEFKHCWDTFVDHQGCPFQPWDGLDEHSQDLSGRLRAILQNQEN
A3A deaminase – APOBEC3A ssDNA deaminase inhibitors, primary screen, selectivity assay for APOBEC3G inhibitor project, biochemical, FAM/TAMRA oligo cleavage fluorescence; AID 493011, 2011; 330,000 tested, 0.41% active; inhibition, % at 20 µM; recombinant A3A, FAM/TAMRA ssDNA deamination fluorescence;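 active means at least 40% inhibition at 20 µM here, with at most 30% in a related deaminase screen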
Wnt bcat act – Wnt/beta-catenin pathway activators, primary screen, cell-based, plate reader, single point; Wnt/beta-catenin reporter cell assay, activator; activation, % at 9.35 µM; 300,000 tested, 1.2% active; in the data active means activation above about 30%, passing the limit was not always enough; inconclusive means no clear call, values can overlap the other calls
PHOSPHO1 block – PubChem AID 1565 | 290,000 tested, 1.1% active | inhibition, % at 13.3 µM | recombinant PHOSPHO1, absorbance phosphatase assay; in the data active means inhibition above about 60%
MITF TRPM1 HTS – activators of MITF-driven TRPM1 promoter reporter, primary screen, cell-based, SK-MEL-5, luciferase, single point. SK-MEL-5 TRPM1-promoter luciferase, 24 h; % of positive control, neutral wells = 0. activation, % at 12.5 µM. 300,000 tested, 0.75% active;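 active means mean activation of at least 80% with every replicate also reaching 80%; inconclusive means mean reaches 80% but some replicate falls short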
Each line names hits and unclear results; the compound was inactive in the other large screens. Shown are actives, neighbours in structure and some others; about 3.6% of the full set was active somewhere.

Cc1cccc(-n2ncc3c(Nc4ccc(F)cc4)ncnc32)c1	esBAF inh 71.1
C[C@H]1CCCCO[C@H](CN(C)C)[C@@H](C)CN([C@@H](C)CO)C(=O)c2cc(NC(=O)C3CCCCC3)ccc2O1	none (no result: A3G deaminase, A3A deaminase, Wnt bcat act, PHOSPHO1 block, MITF TRPM1 HTS)
CNC[C@@H]1Oc2ccc(NC(=O)Nc3ccccc3)cc2C(=O)N([C@H](C)CO)C[C@H]1C	none (no result: A3G deaminase, A3A deaminase, Wnt bcat act, PHOSPHO1 block, MITF TRPM1 HTS)
COc1ccc(/C=C2\SC(=Nc3ccccc3)NC2=O)cc1	none (no result: esBAF inh, Wnt bcat act, MITF TRPM1 HTS)
N/C(=N\OC(=O)COc1ccc(Cl)cc1Br)c1ccncc1	Wnt bcat act 45, MITF TRPM1 HTS 92 (no result: esBAF inh, A3G deaminase, A3A deaminase)
C[C@H](CO)N1C[C@H](C)[C@H](CN(C)C(=O)C2CC2)OCc2ccccc2-c2c(n(C)c3ccccc23)C1=O	none (no result: A3G deaminase, A3A deaminase, Wnt bcat act, PHOSPHO1 block, MITF TRPM1 HTS)
CCn1c(O)c(/C=C2\C=Nc3ccccc32)sc1=Nc1ccccc1	esBAF inh 67.1
CN(C)C=NC1=NN(c2cccc(C(F)(F)F)c2)CC1	PHOSPHO1 block 97 (no result: esBAF inh, Wnt bcat act)
CCN1C(=O)/C(=C\c2ccc(-c3cccc(C(=O)OC)c3)o2)SC1=Nc1ccc(C(=O)O)cc1	none (no result: esBAF inh, MITF TRPM1 HTS)
CCN(C(=O)c1cc2c(=O)n3ccccc3nc2s1)C1CCCCC1	esBAF inh 58
Cc1ccc(-n2ncc3c(=O)n(CC(N)=O)cnc32)cc1C	none
CN(C)CC(=O)N[C@H]1CC[C@H](CC(=O)NCCN2CCCCC2)O[C@@H]1CO	none (no result: A3G deaminase, A3A deaminase, Wnt bcat act, PHOSPHO1 block, MITF TRPM1 HTS)
Cc1[nH]c2ccccc2c1/C=N/NC(=O)c1ccccc1	none (no result: esBAF inh)
COc1cccc(S(=O)(=O)Nc2ccc3c(c2)[C@H]2C[C@@H](CC(=O)N(C)C)O[C@H](CO)[C@H]2O3)c1	none (no result: A3G deaminase, A3A deaminase, Wnt bcat act, PHOSPHO1 block, MITF TRPM1 HTS)
O=C(Nc1ccccc1)Nc1ccc2c(c1)CCC2	esBAF inh 49
O=C(NC1CCCCCCC1)c1cccc(Cl)c1	esBAF inh 60
CC(C)c1cn(CC[C@@H]2CC[C@H](NC(=O)c3cccc(F)c3)[C@H](CO)O2)nn1	none (no result: A3G deaminase, A3A deaminase, Wnt bcat act, PHOSPHO1 block, MITF TRPM1 HTS)
CCc1c(C(=O)Nc2ccccc2)c(C)[nH]c(=S)c1C#N	none (no result: esBAF inh)
O=C(Nc1ccc(Cl)cc1)OCc1ccccn1	esBAF inh 77, Wnt bcat act 54 (no result: MITF TRPM1 HTS)
Cc1c2ccccc2nc2ccccc12	none (no result: esBAF inh, PHOSPHO1 block)
O=C(Nc1nnc(-c2ccccc2)s1)c1ccccc1O	esBAF inh 67.4
Cc1cc(C(=O)Nc2ccc3[nH]ccc3c2)no1	Wnt bcat act 59
Cc1ccccc1S(=O)(=O)N1C[C@@H](O)COC[C@@H]2O[C@H](CC(=O)N3CCN(C)CC3)CC[C@H]21	none (no result: A3G deaminase, A3A deaminase, Wnt bcat act, PHOSPHO1 block, MITF TRPM1 HTS)
Clc1ncnc2c1oc1ccccc12	esBAF inh 52, Wnt bcat act 67
CCC(=O)Nc1ccc2c(c1)OC[C@H](C)N(C(=O)CC1CC1)C[C@H](C)[C@H](OC)CN(C)C2=O	none (no result: A3G deaminase, A3A deaminase, Wnt bcat act, PHOSPHO1 block, MITF TRPM1 HTS)
CCOc1ccc(N=CC2=C(O)CC(C)(C)CC2=O)cc1	esBAF inh 47.6
O=C(C[C@H]1CC[C@@H]2[C@H](COC[C@@H](O)CN2S(=O)(=O)c2ccccc2)O1)NCc1ccc(-c2ccccc2)cc1	none (no result: A3G deaminase, A3A deaminase, Wnt bcat act, PHOSPHO1 block, MITF TRPM1 HTS)
C[C@@H]1CN([C@@H](C)CO)C(=O)c2ccccc2-c2ccccc2CO[C@H]1CN(C)S(C)(=O)=O	none (no result: A3G deaminase, A3A deaminase, Wnt bcat act, PHOSPHO1 block, MITF TRPM1 HTS)
C[C@@H]1CN([C@@H](C)CO)C(=O)Cc2cc(NS(=O)(=O)c3ccc(F)cc3)ccc2O[C@@H]1CN(C)CC1CC1	none (no result: A3G deaminase, A3A deaminase, Wnt bcat act, PHOSPHO1 block, MITF TRPM1 HTS)
COc1ccc2oc(-c3ccco3)cc(=O)c2c1	Wnt bcat act 38.2
O=C(c1ccc(Cl)c([N+](=O)[O-])c1)N(Cc1ccc(Cl)cc1)C1CCS(=O)(=O)C1 (stereo unspecified)	Wnt bcat act 47 (no result: esBAF inh, A3G deaminase, A3A deaminase)
Nc1nc(SCc2ccccc2)ns1	esBAF inh 50 (no result: Wnt bcat act)
COc1ccc(OC(=O)c2cnn(-c3ccccc3)c2C)cc1	esBAF inh 66.9 (no result: Wnt bcat act)
O=C1CCN(c2ncccc2[N+](=O)[O-])CC1	none (no result: esBAF inh)
Cc1ccc(COn2c(-c3ccc(Cl)cc3)nc3ccc([N+](=O)[O-])cc32)cc1	esBAF inh 53.7, Wnt bcat act 42.4, MITF TRPM1 HTS 102.5
Cc1sc2ncnc(N=Nc3c(O)[nH]c4ccccc34)c2c1C	esBAF inh 52
CN1[C@@H]2Cn3c(ccc(C4=CCCC4)c3=O)[C@H]1[C@@H](C(=O)N1CCCCC1)[C@@H]2CO	none (no result: A3G deaminase, A3A deaminase, Wnt bcat act, PHOSPHO1 block, MITF TRPM1 HTS)
CC(C)n1c(=S)[nH]c2c1c(=O)[nH]c(=O)n2C	PHOSPHO1 block 62 (no result: Wnt bcat act)
Cc1ccc(Nc2nc(-c3cccnc3)cs2)cc1C	Wnt bcat act inconclusive

Assay outcomes: PubChem, several laboratories
